Laboratory results as given in PubChem BioAssay (EPA / NIEHS).
Several values for one entry are separate records, joined by “and”; a condition that tells them apart may be missing. Equal values may be shown once. Results filed as inconclusive are left out. Activity calls are given as the source filed them. The calls were made as follows: active = hit-call score of the fitted dose curve at least 0.9, where 1 is the maximum; inconclusive = response in the unintended direction; inactive = score below 0.9.

What was measured:
[1] = TOX21_p53_BLA_p2_viability: Viability Assessment in the Tox21 HCT-116 p53 Agonism Beta-lactamase Assay, Phase 2 (AID 2283591);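 also: compound exposure lasted 16 h at 37 °C; actives lower the ATP signal meaning cytotoxicity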
Procedure, shortened: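 HCT116 p53-bla cells, 4000/well, dosed after 5 h plating (217-fold dilution of DMSO stocks) and incubated 16 h at 37C. Viability taken as cellular ATP by CellTiter-Glo luminescence after 30 min RT; signal loss marks cytotoxicity.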

[2] = biological target: Cellular tumor antigen p53 (Homo sapiens) (UniProt P04637); experiment: TOX21_p53_BLA_p2_ratio: Tox21 HCT-116 p53 Agonism Beta-lactamase Assay, Ratio, Phase 2 (AID 2283592)
Procedure, shortened: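 In this cell-based reporter format, HCT116 cells were dosed with chemicals delivered from DMSO by 217-fold dilution and incubated 16 h at 37C. Emission at 460 and 530 nm after 2 h CCF4-AM loading provided the ratio, fitted upward versus DMSO.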

[3] = TOX21_p53_BLA_p3_viability: Viability Assessment in the Tox21 HCT-116 p53 Agonism Beta-lactamase Assay, Phase 3 (AID 2283593);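 also: cells exposed to compound for 16 h before reading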
Procedure, shortened: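 HCT116 cells, 4000/well, dosed 5 h after plating by pin transfer (217-fold dilution from DMSO stock) and incubated 16 h at 37C, 5% CO2. Viability read as ATP luminescence with CellTiter-Glo after 30 min at room temperature.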

[4] = biological target: Cellular tumor antigen p53 (Homo sapiens) (UniProt P04637); experiment: TOX21_p53_BLA_p3_ratio: Tox21 HCT-116 p53 Agonism Beta-lactamase Assay, Ratio, Phase 3 (AID 2283596)
Procedure, shortened: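 HCT116 p53-bla cells (4000/well) given compound in DMSO (217-fold dilution) after 5 h, incubated 16 h at 37C. CCF4-AM substrate 2 h at room temperature; 460/530 nm emission ratio, gain fitted against DMSO.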

[5] = TOX21_p53_BLA_p4_viability: Viability Assessment in the Tox21 HCT-116 p53 Agonism Beta-lactamase Assay, Phase 4 (AID 2283597);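 also: hits lower the luminescence signal meaning cytotoxicity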
Procedure, shortened: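 We seeded HCT116 p53 reporter cells at 4000/well and waited 5 h. We then added compounds in DMSO at a 217-fold dilution and incubated for 16 h. Viability was read as CellTiter-Glo luminescence after 30 min at RT.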

[6] = biological target: Cellular tumor antigen p53 (Homo sapiens) (UniProt P04637); experiment: TOX21_p53_BLA_p5_ratio: Tox21 HCT-116 p53 Agonism Beta-lactamase Assay, Ratio, Phase 5 (AID 2283599)
Procedure, shortened: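 HCT-116 p53-bla cells (4000/well) plated 5 h, dosed with compound (217-fold DMSO dilution) for 16 h at 37 C; CCF4-AM substrate 2 h at room temperature. Activity is the 460/530 nm emission ratio (405 nm excitation), fitted in gain-of-signal direction versus DMSO.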

[7] = TOX21_p53_BLA_p5_viability: Viability Assessment in the Tox21 HCT-116 p53 Agonism Beta-lactamase Assay, Phase 5 (AID 2283600)
Procedure, shortened: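 Compounds, pinned from DMSO at 217-fold dilution, were left on the cells for 16 h. The viability endpoint was ATP content measured by CellTiter-Glo luminescence, where falling signal reflects cytotoxicity.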

[8] = biological target: Cellular tumor antigen p53 (Homo sapiens) (UniProt P04637); experiment: TOX21_p53_BLA_p4_ratio: Tox21 HCT-116 p53 Agonism Beta-lactamase Assay, Ratio, Phase 4 (AID 2283601)
Procedure, shortened: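 HCT-116 p53 beta-lactamase reporter cells (4000/well) preincubated 5 h, then compound (217-fold dilution of DMSO stock) for 16 h at 37C. CCF4-AM substrate added 2 h at room temperature; 460/530 nm emission ratio fitted upward versus DMSO.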

Sequence of Cellular tumor antigen p53 (Homo sapiens) (P04637 whole entry, looked up): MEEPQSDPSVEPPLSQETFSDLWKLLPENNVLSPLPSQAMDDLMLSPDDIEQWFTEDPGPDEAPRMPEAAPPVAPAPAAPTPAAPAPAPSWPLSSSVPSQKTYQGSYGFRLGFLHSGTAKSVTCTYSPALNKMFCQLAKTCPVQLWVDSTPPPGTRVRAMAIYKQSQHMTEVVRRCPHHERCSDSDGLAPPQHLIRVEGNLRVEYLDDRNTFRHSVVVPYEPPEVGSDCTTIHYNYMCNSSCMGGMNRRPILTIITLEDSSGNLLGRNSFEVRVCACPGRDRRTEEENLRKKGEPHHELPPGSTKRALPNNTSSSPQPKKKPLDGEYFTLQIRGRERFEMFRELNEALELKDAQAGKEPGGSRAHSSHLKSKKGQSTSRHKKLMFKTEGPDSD

Compound | outcome [1] | outcome [2] | outcome [3] | outcome [4] | AC50 [5] | outcome [6] | outcome [7] | outcome [8] | AC50 [3] | AC50 [6] | AC50 [7] | AC50 [8] | AC50 [2] | AC50 [4] | outcome [5] | AC50 [1]
C1CCCC1.C1CCCC1.[Cl][V][Cl] | inactive | inactive | inactive | inactive | 40.3 µM (active) | inactive | inactive | inactive |  |  |  |  |  |  |  | 
Cc1cc(CC(C)CC(C)(C)C)n(O)c(=O)c1 (stereo not drawn) (tested in a mixture with another compound) | inactive | inactive |  | inactive | 34.1 µM (active) |  |  |  | 43.5 µM (active) | 36.1 µM (active) | 41.8 µM (active) | 33 µM (active) |  |  |  | 
Nc1nc(F)nc2c1ncn2[C@@H]1O[C@H](CO)[C@@H](O)[C@@H]1O | inactive |  | inactive |  |  |  | inactive |  |  | 22.5 µM (active) and 25.2 µM (active) |  | 22.5 µM (active) and 24 µM (active) | 21.1 µM (active) and 20 µM (active) | 13.2 µM (active) and 20.6 µM (active) | inactive | 
COc1ccc(CN2CCN(C(c3ccc(F)cc3)c3ccc(F)cc3)CC2)c(OC)c1OC |  | inactive |  | inactive | 23 µM (active) | inactive | inactive | inactive | 23 µM (active) |  |  |  |  |  |  | 23 µM (active)
O=C(O)C[C@H](NC(=O)OCc1ccccc1)C(=O)O | inactive | inactive | inactive | inactive |  | inactive | inactive | inactive |  |  |  |  |  |  | inactive | 
O=C(O)c1cc(=O)c2c3nc4ccccc4oc-3cc(=O)c2[nH]1 | inactive | inactive | inactive | inactive |  | inactive | inactive | inactive |  |  |  |  |  |  | inactive | 
O[C@@H]([C@H](O)[C@H](O)CBr)[C@H](O)CBr | inactive | inactive | inactive | inactive |  | inactive | inactive | inactive |  |  |  |  |  |  | inactive | 
COc1cc2c(cc1OC)C(=O)C(CC1CCN(Cc3ccccc3)CC1)C2 (stereo not drawn) | inactive | inactive | inactive | inactive |  | inactive | inactive | inactive |  |  |  |  |  |  | inactive | 
O=CC=C(c1ccccc1)c1ccccc1 | inactive |  |  | inactive | 29.8 µM (active) | inactive | inactive | inactive | 47.3 µM (active) |  |  |  | 46.4 µM (active) |  |  | 
Nc1ccc(C(=O)Nc2ccccc2N)cc1 | inactive |  | inactive |  | 20.9 µM (active) | inactive | inactive | inactive |  |  |  |  | 12.6 µM (active) | 21.1 µM (active) |  | 
O=C1c2c(O)ccc([N+](=O)[O-])c2C(=O)c2c([N+](=O)[O-])ccc(O)c21 |  |  |  |  | 11.7 µM (active) |  |  |  | 9.74 µM (active) | 30.2 µM (active) | 9.58 µM (active) | 20.7 µM (active) | 25.4 µM (active) | 28.7 µM (active) |  | 7.2 µM (active)
CCCCCCCC[N+](CCCCCCCC)(CCCCCCCC)CCCCCCCC |  |  |  |  | 36.2 µM (active) |  |  |  | 29.3 µM (active) | 64.1 µM (active) | 34 µM (active) | 64.5 µM (active) | 54.8 µM (active) | 56.2 µM (active) |  | 18.9 µM (active)
CCCCCCOc1ccc(C(=N)N(CCCC)CCCC)c2ccccc12 |  |  |  |  | 10.1 µM (active) |  |  |  | 23 µM (active) | 29.5 µM (active) | 23 µM (active) | 19.9 µM (active) | 32.7 µM (active) | 36.4 µM (active) |  | 23 µM (active)
O=C(O)CCC(=O)C(=O)O | inactive | inactive | inactive | inactive |  | inactive | inactive | inactive |  |  |  |  |  |  | inactive | 
O=C(O)CCCl | inactive | inactive | inactive | inactive |  | inactive | inactive | inactive |  |  |  |  |  |  | inactive | 
N#CC(c1ccc(Cl)cc1)c1c(Cl)cc(-n2ncc(=O)[nH]c2=O)cc1Cl (stereo not drawn) | inactive |  |  |  | 31.4 µM (active) |  | inactive |  | 32.2 µM (active) | 22.1 µM (active) |  | 22.1 µM (active) | 19.6 µM (active) | 20.3 µM (active) |  | 
NC(=S)N=Nc1ccc(NN=C(N)N)cc1 | inactive | inactive | inactive | inactive |  | inactive | inactive | inactive |  |  |  |  |  |  | inactive | 
O=C1C=CC(=O)N1 | inactive |  |  |  | 79.4 µM (active) |  | inactive |  | 69.8 µM (active) | 82.4 µM (active) |  | 70.3 µM (active) | 73.5 µM (active) | 70.8 µM (active) |  | 
CC1(S(=O)(=O)O)CC(=O)c2ccccc2C1=O (stereo not drawn) | inactive |  | inactive |  |  |  | inactive | inactive |  | 36.7 µM (active) |  |  | 34.5 µM (active) | 43.4 µM (active) | inactive | 
CCOc1ccc2nc3cc(N)ccc3c(N)c2c1 | inactive |  | inactive |  |  |  | inactive |  |  | 43.5 µM (active) |  | 32.4 µM (active) | 30.3 µM (active) | 36.4 µM (active) | inactive | 
CCC(=O)O[C@]1(C(=O)SCF)[C@H](C)C[C@H]2[C@@H]3C[C@H](F)C4=CC(=O)C=C[C@]4(C)[C@@]3(F)[C@@H](O)C[C@@]21C | inactive | inactive | inactive | inactive |  | inactive | inactive | inactive |  |  |  |  |  |  | inactive | 
